# Laboratory results from PubChem BioAssay (NCI).
# Several values for one entry are separate records, joined by “and”; a condition that tells them apart may be missing. Equal entries are not always repeated. This is part of a sample that, as a whole, favours compounds with a hit. Of some 83,000 tested, about 20% had one in any assay.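 Plates (96-well) were seeded with cells, treated with compound at one concentration, and incubated for 48 hours before percent growth was determined.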 Activity calls are given as the source filed them. Where a SMILES comes first, the peptide text is derived from it.
# System: HCT-116 colon
# Experiment: NCI-60 one-dose screen, 48 h (100 = growth as untreated, 0 = no growth, -100 = all killed)
# Conditions: 10 µM unless noted
# Method: Growth inhibition of the HCT-116 human tumor cell line is measured as a screen for anti-cancer activity. Cells are grown in 96 well plates and exposed to the test compound for 48 hours. Compounds are tested at a single concentration, which is 10^-5 M for most compounds. The reported endpoint is percent growth (GI% or GIPRCNT), where numbers from 0 - 100% represent growth inhibition, and numbers from -100% - 0 represent cell death. For example, a value of 40 represents 60% growth inhibition. A value of 0 means no net growth occurred over the course of the experiment. A value of -40 indicates 40% of cells at the beginning of the experiment died by the end of the experiment. A value of -100 means all cells are dead at the end of the experiment.
# NCI-60 Human Tumor Cell Lines Screen was performed using the standard one-dose NCI protocol, which is described in more detail at https://dtp.cancer.gov/discovery_development/nci-60/default.htm.
# Compounds with GIPRCNT values below 10 were considered active. Activity score was based on GIPRCNT using the following formula: […]
# Score is 0 for GIPRCNT values of 100 or above, 50 for GIPRCNT values of 0, and 100 for GIPRCNT values of -100.
row,SMILES,growth
1,COc1ccc(N/C=C/C2=[N+](C)c3ccccc3C2(C)C)c(OC)c1,88.8% (inactive)
2,C/C(=C\c1ccccc1)c1ccccn1,101% (inactive)
3,CC1CCC(C(C)C)C(NNC(N)=O)C1 (stereo not given),99.5% (inactive)
4,CCCCCCCCCCNC(=O)CI,-28.3% (active)
5,NC(=O)NCCCC(N)C(=O)O (stereo not given),104% (inactive)
6,CC1CCC2(OC1)OC1CC3C4CC=C5CC(O)CCC5(C)C4CCC3(C)C1C2C (stereo not given),92.2% (inactive)
7,OCC1OC(O)C(O)C(O)C1O (stereo not given),104% (inactive)
8,NC(Cc1ccccc1)C(=O)NC(Cc1ccccc1)C(=O)O (stereo not drawn) (H-Phe-Phe-OH; configuration not given here),103% (inactive) and 100% (inactive)
9,O=C1c2c(O)ccc(O)c2C(=O)c2c(NCCNCCO)ccc(NCCNCCO)c21,-20.2% (active) and -44.9% (active)
10,CC(C)C(C)(C)c1ccc(O)cc1,105% (inactive)
11,CC1(C)COC(=S)N1,105% (inactive)
12,CC(=O)OCC1OC(OC(C)=O)C(OC(C)=O)C(OC(C)=O)C1OC(C)=O (stereo not given),103% (inactive)
13,OCCN1CCCCCCC1,97.1% (inactive)
14,CCCCCCCCCCCCCCCCC(C(=O)O)C(O)(CC(=O)O)C(=O)O (stereo not given),105% (inactive) and -35.5% (active)
15,Nc1ccc2c(O)cc(S(=O)(=O)O)cc2c1,93.8% (inactive) and 94% (inactive)
16,OC1COC(OCc2ccccc2)C(O)C1O (stereo not given),99.6% (inactive)
17,Nc1nc(N)c2[nH]cnc2n1,90.5% (inactive)
18,COc1ccc(Nc2ccc3ccccc3c2)cc1,79% (inactive)
19,Nc1ncnc2c1ncn2C1OC(COP(=O)(O)O)C(O)C1O (stereo not given),108% (inactive)
20,Cc1cc2ccccc2cn1,99% (inactive) and 108% (inactive)

row,SMILES,growth
1,CC(C)NC(=O)N/C=C(\C#N)C(N)=O,90.9% (inactive)
2,CCCCNc1ccc(Nc2ccccc2)cc1,47.9% (inactive)
3,CC(=O)OC(C)C(=O)NCC(C)O (stereo not given),95.2% (inactive)
4,C#CCOC(=O)Nc1ccccc1,105% (inactive)
5,CC(=O)NCC(=O)c1ccc([N+](=O)[O-])cc1,106% (inactive)
6,Cc1ccc(=O)[nH]n1,107% (inactive)
7,Cn1cnc([N+](=O)[O-])c1Sc1ncn[nH]1,101% (inactive)
8,Oc1ccc(Cc2ccccc2Cl)c(O)c1,96.6% (inactive)
9,c1ccc(-c2nc3ccccc3s2)cc1,97.3% (inactive)
10,O=C(/C=C/c1ccccc1)c1ccccc1,6.71% (active)
11,O=C(Cc1ccccc1)c1ccc(O)c(Cl)c1,27% (inactive)
12,CC(C)(O)C(=O)O,100% (inactive)
13,CCOC(=O)c1c(C)cc(=O)oc1C,95.4% (inactive)
14,CC1CCC2(C(=O)O)CCC3(C)C(=CCC4C5(C)CCC(O)C(C)(C)C5CCC43C)C2C1C (stereo not given),6.37% (active) and 85.7% (inactive)
15,COc1ccc(C(=O)CC(c2ccccc2)C(C#N)c2ccccc2)cc1 (stereo not given),91.2% (inactive)
16,CN(C)CC1CCCCCC(CN(C)C)C1=O (stereo not given),-35.5% (active)
17,COc1ccc2cc1Oc1ccc(cc1)C[C@H]1c3cc(c(OC)cc3CCN1C)Oc1c(OC)c(OC)cc3c1[C@H](C2)N(C)CC3,14% (inactive)
18,O=C1CSC2=NCCN12,82.7% (inactive) and 63.8% (inactive)
19,O=C1OC(c2ccccc2)=N/C1=C\c1ccccc1,102% (inactive)
20,O=C1OC(C(O)C(O)CO)C(O)=C1O (stereo not given),100% (inactive) and 92.8% (inactive)
